Laboratory results: article PMC7862700, “An all-to-all approach to the identification of sequence-specific readers for epigenetic DNA modifications on cytosine”

Columns and labels:
Experiment in all cases: DAPPL (digital affinity profiling via proximity ligation, sequencing); 10 mM Tris-HCl pH 7.5, 50 mM NaCl, 1 mM DTT, 4% glycerol, room temperature, 30 min; GST-TFs on glutathione beads, 16-mer random dsDNA library, 0.1% formaldehyde crosslink after washing; high values mean tight binding
[1] = biological target: ETV5 (Homo sapiens, UniProt P41161 1-510); settings: protein: recombinant; tags: N-terminal GST; dsDNA, one strand shown
Chain of ETV5 (P41161 whole entry, the tested form may be a part): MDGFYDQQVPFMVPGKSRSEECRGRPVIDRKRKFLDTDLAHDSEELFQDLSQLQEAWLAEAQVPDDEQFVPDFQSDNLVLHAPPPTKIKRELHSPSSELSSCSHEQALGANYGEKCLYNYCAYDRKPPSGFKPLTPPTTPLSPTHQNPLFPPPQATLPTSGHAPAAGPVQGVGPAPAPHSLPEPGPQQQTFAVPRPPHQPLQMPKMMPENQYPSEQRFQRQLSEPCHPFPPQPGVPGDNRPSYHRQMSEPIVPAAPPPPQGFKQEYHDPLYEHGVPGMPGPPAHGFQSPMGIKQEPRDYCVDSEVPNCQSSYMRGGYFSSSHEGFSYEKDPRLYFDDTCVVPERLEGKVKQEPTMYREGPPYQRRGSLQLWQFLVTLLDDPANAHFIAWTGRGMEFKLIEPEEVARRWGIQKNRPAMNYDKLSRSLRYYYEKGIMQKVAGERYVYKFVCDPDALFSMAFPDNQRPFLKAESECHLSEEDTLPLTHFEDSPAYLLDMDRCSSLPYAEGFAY
In short: (§1)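 After expression in yeast as GST fusions, human transcription factors were bound to glutathione beads, DNA-barcoded and mixed with a tag-only sample. The pools were incubated with 200 nmole of a 16-mer random double-stranded DNA library in Tris/NaCl/DTT/glycerol buffer (30 min, room temperature), washed and crosslinked with 0.1% formaldehyde. Proximity ligation with BsaI/T4 ligase ran for 1 h at 37 °C, before PCR amplification and sequencing on an Illumina NextSeq500. Binding signal is a hexamer's read frequency for a factor divided by its frequency for the tag-only sample.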

[2] = biological target: HSF1 (Homo sapiens, UniProt Q00613 1-529); settings: protein: recombinant; tags: N-terminal GST; chain copies: 3; dsDNA, one strand shown
Chain of HSF1 (Q00613 whole entry): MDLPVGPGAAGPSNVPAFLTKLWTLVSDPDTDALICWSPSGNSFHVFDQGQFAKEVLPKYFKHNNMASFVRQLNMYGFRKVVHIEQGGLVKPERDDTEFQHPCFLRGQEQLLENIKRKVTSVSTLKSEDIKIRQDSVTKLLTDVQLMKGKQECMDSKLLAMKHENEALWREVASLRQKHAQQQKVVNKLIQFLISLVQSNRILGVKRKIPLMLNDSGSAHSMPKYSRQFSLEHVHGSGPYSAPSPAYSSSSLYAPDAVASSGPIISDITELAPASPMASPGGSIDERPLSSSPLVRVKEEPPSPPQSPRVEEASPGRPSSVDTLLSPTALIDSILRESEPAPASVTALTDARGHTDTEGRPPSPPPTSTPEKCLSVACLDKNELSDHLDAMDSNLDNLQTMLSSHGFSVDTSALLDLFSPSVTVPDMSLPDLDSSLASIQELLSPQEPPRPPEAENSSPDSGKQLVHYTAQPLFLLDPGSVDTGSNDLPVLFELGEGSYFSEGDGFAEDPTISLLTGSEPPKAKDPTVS
In short: as §1

[3] = biological target: T1, SPIC (Homo sapiens, UniProt Q8N5J4 1-248); settings: protein: recombinant; tags: N-terminal GST; dsDNA, one strand shown
T1 sequence: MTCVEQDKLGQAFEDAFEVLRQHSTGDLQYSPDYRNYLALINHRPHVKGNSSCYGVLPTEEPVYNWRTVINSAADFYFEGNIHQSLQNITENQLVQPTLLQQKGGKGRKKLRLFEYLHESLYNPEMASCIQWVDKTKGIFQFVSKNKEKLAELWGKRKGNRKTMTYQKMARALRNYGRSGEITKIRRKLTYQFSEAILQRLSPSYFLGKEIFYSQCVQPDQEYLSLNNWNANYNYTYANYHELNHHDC
In short: as §1

[4] = biological target: ELF4 (Homo sapiens, UniProt Q99607 1-663); settings: protein: recombinant; tags: N-terminal GST; dsDNA, one strand shown
Chain of ELF4 (Q99607 whole entry): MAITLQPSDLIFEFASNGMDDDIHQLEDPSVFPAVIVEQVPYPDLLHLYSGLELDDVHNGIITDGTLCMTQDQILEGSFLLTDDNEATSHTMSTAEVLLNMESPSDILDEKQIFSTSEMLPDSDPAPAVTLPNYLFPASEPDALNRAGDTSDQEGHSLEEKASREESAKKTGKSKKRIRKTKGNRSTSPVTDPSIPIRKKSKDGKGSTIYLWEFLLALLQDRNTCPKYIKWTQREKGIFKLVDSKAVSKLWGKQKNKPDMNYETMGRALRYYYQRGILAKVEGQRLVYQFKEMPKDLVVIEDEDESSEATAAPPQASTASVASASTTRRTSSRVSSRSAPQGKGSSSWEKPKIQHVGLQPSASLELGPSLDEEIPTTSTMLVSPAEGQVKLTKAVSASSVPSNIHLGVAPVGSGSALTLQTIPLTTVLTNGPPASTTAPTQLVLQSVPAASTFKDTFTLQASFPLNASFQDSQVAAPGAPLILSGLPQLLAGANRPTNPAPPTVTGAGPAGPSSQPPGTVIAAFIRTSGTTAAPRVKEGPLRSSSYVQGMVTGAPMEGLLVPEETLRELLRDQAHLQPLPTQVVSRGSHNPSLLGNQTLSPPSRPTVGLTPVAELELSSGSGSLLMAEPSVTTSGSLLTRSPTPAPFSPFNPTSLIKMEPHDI
In short: as §1

[5] = biological target: T2, ELK4 (Homo sapiens, UniProt P28324-2 1-405); settings: protein: recombinant; tags: N-terminal GST; dsDNA, one strand shown
T2 sequence: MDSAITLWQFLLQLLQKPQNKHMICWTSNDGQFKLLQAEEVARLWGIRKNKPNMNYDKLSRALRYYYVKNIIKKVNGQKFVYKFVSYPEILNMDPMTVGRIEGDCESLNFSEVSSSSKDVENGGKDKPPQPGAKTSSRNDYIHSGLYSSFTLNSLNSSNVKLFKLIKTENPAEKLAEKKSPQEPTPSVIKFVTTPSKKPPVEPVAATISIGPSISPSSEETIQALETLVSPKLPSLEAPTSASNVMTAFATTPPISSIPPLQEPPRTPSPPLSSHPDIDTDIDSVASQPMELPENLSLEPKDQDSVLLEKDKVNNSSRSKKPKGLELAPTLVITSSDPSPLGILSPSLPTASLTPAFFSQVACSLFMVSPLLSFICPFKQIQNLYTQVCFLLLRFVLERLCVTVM
In short: as §1

[6] = biological target: T3, ETV2 (Homo sapiens, UniProt O00321 1-342); settings: protein: recombinant; tags: N-terminal GST; dsDNA, one strand shown
T3 sequence: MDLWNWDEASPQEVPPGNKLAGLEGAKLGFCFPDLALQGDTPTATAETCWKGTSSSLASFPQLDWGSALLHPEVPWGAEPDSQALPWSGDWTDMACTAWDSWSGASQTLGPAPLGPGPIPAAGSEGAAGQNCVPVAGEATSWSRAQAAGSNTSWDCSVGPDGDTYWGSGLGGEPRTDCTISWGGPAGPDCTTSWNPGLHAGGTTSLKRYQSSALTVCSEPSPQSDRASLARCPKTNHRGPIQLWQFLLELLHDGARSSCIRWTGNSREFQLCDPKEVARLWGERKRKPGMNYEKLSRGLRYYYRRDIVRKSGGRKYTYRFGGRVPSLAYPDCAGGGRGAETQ
In short: as §1

[7] = biological target: T4, ELF3 (Homo sapiens, UniProt P78545 1-371); settings: protein: recombinant; tags: N-terminal GST; dsDNA, one strand shown
T4 sequence: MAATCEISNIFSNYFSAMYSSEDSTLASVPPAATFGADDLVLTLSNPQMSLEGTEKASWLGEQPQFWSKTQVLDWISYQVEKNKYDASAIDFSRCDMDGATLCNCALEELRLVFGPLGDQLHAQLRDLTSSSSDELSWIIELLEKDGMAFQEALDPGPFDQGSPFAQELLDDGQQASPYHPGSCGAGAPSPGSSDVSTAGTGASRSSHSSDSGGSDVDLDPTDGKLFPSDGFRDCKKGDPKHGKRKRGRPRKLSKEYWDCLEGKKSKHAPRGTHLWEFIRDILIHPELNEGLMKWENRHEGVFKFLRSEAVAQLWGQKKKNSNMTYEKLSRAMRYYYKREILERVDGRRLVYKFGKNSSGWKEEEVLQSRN
In short: as §1

[8] = biological target: CRX (Homo sapiens, UniProt O43186 1-299); settings: protein: recombinant; tags: N-terminal GST; dsDNA, one strand shown
Chain of CRX (O43186 whole entry): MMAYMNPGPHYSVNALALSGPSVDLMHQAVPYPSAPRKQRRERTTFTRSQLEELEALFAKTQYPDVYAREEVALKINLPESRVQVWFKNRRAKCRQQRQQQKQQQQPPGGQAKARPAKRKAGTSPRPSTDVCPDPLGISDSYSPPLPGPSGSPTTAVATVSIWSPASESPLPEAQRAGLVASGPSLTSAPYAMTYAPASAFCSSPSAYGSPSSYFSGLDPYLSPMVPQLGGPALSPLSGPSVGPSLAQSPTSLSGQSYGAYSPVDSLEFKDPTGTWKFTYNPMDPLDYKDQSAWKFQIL
In short: as §1

[9] = biological target: ETV1 (Homo sapiens, UniProt P50549 1-477); settings: protein: recombinant; tags: N-terminal GST; dsDNA, one strand shown
Chain of ETV1 (P50549 whole entry): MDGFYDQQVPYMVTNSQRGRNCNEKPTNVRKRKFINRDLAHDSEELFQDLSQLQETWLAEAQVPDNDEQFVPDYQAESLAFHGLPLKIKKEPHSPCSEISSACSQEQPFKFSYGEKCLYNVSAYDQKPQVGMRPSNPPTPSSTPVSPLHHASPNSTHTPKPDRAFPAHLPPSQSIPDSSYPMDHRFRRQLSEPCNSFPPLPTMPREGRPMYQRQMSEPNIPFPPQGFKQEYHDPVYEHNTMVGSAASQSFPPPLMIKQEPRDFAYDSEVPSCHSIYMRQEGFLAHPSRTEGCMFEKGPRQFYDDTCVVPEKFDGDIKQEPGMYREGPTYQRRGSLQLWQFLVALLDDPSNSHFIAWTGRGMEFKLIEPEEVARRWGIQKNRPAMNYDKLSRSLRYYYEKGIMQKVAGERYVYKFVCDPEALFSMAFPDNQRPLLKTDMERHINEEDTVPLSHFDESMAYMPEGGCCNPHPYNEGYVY
In short: as §1

CATTAC
binding signal [1]: 1.13 fold enrichment (6-mer frequency, TF over GST control) | binding signal [2]: 1.02 fold enrichment (6-mer frequency, TF over GST control) | binding signal [3]: 1.05 fold enrichment (6-mer frequency, TF over GST control) | binding signal [4]: 1.1 fold enrichment (6-mer frequency, TF over GST control) | binding signal [5]: 1.17 fold enrichment (6-mer frequency, TF over GST control) | binding signal [6]: 1.22 fold enrichment (6-mer frequency, TF over GST control) | binding signal [7]: 1.08 fold enrichment (6-mer frequency, TF over GST control) | binding signal [8]: 1.18 fold enrichment (6-mer frequency, TF over GST control) | binding signal [9]: 1.18 fold enrichment (6-mer frequency, TF over GST control)
